# Assay results as given in a collection of fitness landscapes (doi:10.1126/science.1257360).
# The full ranking holds about 140,000 sequences; the median of “enrichment ratio after two sorts for PhoP signalling” is about 0, and the highest 2% start at about 11. The list comes from a sample in which the highest values are over-represented; it also holds similar and randomly drawn sequences.
# B1: PhoQ; a variant is named by its letters at X, in order, P23837 (parent)
# chain: MKKLLRLFFPLSLRVRFLLATAAVVLVLSLAYGMVALIGYSVSFDKTTFRLLRGESNLFYTLAKWENNKLHVELPENIDKQSPTMTLIYDENGQLLWAQRDVPWLMKMIQPDWLKSNGFHEIEADVNDTSLLLSGDHSIQQQLQEVREDDDDAEMTHSVAVNVYPATSRMPKLTIVVVDTIPVELKSSYMVWSWFIYVLSANLLLVIPLLWVAAWWSLRPIEALAKEVRELEEHNRELLNPATTRELTSLVRNLNRLLKSERERYDKYRTTLTDLTHSLKTPLXXLQXXLRSLRSEKMSVSDAEPVMLEQISRISQQIGYYLHRASMRGGTLLSRELHPVAPLLDNLTSALNKVYQRKGVNISLDISPEISFVGEQNDFVEVMGNVLDNACKYCLEFVEISARQTDEHLYIVVEDDGPGIPLSKREVIFDRGQRVDTLRPGQGVGLAVAREITEQYEGKIVAGESMLGGARMEVIFGRQHSAPKDE
# Variants of: B1
# Test: enrichment ratio after two sorts for PhoP signalling (ratio (wild type AVST 3.29)); higher = more functional
# Settings: with PhoP (E. coli)
row,Variant,enrichment ratio
1,STDK,≤ 0.25
2,AAVN,≤ 0.25
3,KDFG,≤ 0.25
4,MECW,≤ 0.25
5,QECV,8.7
6,TECW,37.6
7,NECW,≤ 0.25
8,TECV,22.2
9,TPKM,≤ 0.25
10,LMLV,≤ 0.25
11,GRQP,≤ 0.25
12,FCMS,≤ 0.25
13,VCMI,17.6
14,FEMW,≤ 0.25
15,FTMI,13.1
16,NSMI,2.19
17,YTMI,6.21
18,FEMI,13
19,KCMI,≤ 0.25
20,FTPA,0.426
21,FEMD,≤ 0.25
22,FCMI,33.7
23,VYMI,≤ 0.25
24,PKDI,≤ 0.25

row,Variant,enrichment ratio
1,LYLD,≤ 0.25
2,HNKV,≤ 0.25
3,VKIK,≤ 0.25
4,ALCW,6.49
5,YKFA,≤ 0.25
6,VGHR,≤ 0.25
7,HQYF,≤ 0.25
8,SEVV,13.1
9,FCVV,≤ 0.25
10,GEVV,17.2
11,SQVV,8.77
12,GGVV,≤ 0.25
13,SLVV,1.38
14,NEVV,≤ 0.25
15,MEVV,2.27
16,TEVV,12.9
17,GETD,≤ 0.25
18,FEVV,11.9
19,MAVV,≤ 0.25
20,NFKG,≤ 0.25
21,QAIA,≤ 0.25
22,KYGI,≤ 0.25
23,SNGI,12.1
24,STGI,4.79

row,Variant,enrichment ratio
1,SCGI,12.6
2,SRGI,≤ 0.25
3,SNFP,≤ 0.25
4,FMGW,≤ 0.25
5,HQYK,≤ 0.25
6,SCLN,11.7
7,SCDT,≤ 0.25
8,SCLA,11.8
9,SCVT,1.01
10,SCLT,13.3
11,SWLN,≤ 0.25
12,SCAT,16.1
13,SCIT,1.21
14,SCLS,9.62
15,SCNT,≤ 0.25
16,SCVA,4.93
17,SCVN,11.1
18,PRNP,≤ 0.25
19,AWLY,≤ 0.25
20,SHFY,≤ 0.25
21,VDWL,≤ 0.25
22,MMEY,≤ 0.25
23,FQTE,≤ 0.25
24,EQTE,≤ 0.25

row,Variant,enrichment ratio
1,TQQK,≤ 0.25
2,TQTE,26.4
3,KSTE,≤ 0.25
4,SQTE,26.5
5,YTEA,≤ 0.25
6,PPGL,≤ 0.25
7,AALC,13.9
8,TGLC,10
9,GGLC,4.03
10,VFLC,≤ 0.25
11,VGLC,16.6
12,NALC,≤ 0.25
13,YALC,3.77
14,VYLC,≤ 0.25
15,AGLC,12.4
16,NNPM,≤ 0.25
17,QKWG,≤ 0.25
18,ASFD,≤ 0.25
19,KIHF,≤ 0.25
20,NGVA,≤ 0.25
21,KLRA,≤ 0.25
22,DMAC,≤ 0.25
23,STAC,4.33
24,QEAC,16

row,Variant,enrichment ratio
1,MMAC,3.29
2,MEAC,37.3
3,NEAC,15.1
4,MKAC,≤ 0.25
5,SFAC,≤ 0.25
6,YWAC,≤ 0.25
7,QKAC,≤ 0.25
8,SEAC,19.8
9,SLAC,2.46
10,NIYV,≤ 0.25
11,IRLQ,≤ 0.25
12,HPHQ,≤ 0.25
13,QISV,≤ 0.25
14,SDLF,≤ 0.25
15,TCEE,≤ 0.25
16,MKWH,≤ 0.25
17,QAWW,≤ 0.25
18,QCDG,≤ 0.25
19,YQQR,≤ 0.25
20,VEAC,0.99
21,SSAC,11.3
22,KAAC,≤ 0.25
23,NQAC,≤ 0.25
24,KSAC,≤ 0.25

row,Variant,enrichment ratio
1,TEAC,25.6
2,FSAC,≤ 0.25
3,SQAC,13.4
4,EQAC,≤ 0.25
5,PWYS,≤ 0.25
6,WGDA,≤ 0.25
7,NQIK,≤ 0.25
8,TQSM,23.3
9,TQTD,≤ 0.25
10,TQHF,16.2
11,RNSM,≤ 0.25
12,LAQF,≤ 0.25
13,TQSF,7.45
14,TQHI,3.97
15,TQHQ,13.8
16,TQQF,33.4
17,TQMS,4.53
18,DWSM,≤ 0.25
19,TQHP,≤ 0.25
20,NYQY,≤ 0.25
21,NTGP,≤ 0.25
22,YRMS,≤ 0.25
23,FSKE,≤ 0.25
24,MTHL,7.87

row,Variant,enrichment ratio
1,PNLT,≤ 0.25
2,TPTL,≤ 0.25
3,SMDI,≤ 0.25
4,REVG,≤ 0.25
5,WQFM,≤ 0.25
6,PAAY,≤ 0.25
7,ENTT,≤ 0.25
8,GKMH,≤ 0.25
9,KCNH,≤ 0.25
10,LNPK,≤ 0.25
11,NECS,≤ 0.25
12,MEWI,24
13,DECV,25.8
14,DECI,≤ 0.25
15,MELA,≤ 0.25
16,MECK,27.3
17,DPCV,≤ 0.25
18,MKCS,≤ 0.25
19,MERM,≤ 0.25
20,MEGM,≤ 0.25
21,MECS,11.2
22,MELS,9.24
23,VHCY,≤ 0.25
24,MPCS,≤ 0.25

row,Variant,enrichment ratio
1,PKNK,≤ 0.25
2,PCQL,≤ 0.25
3,ICAL,0.516
4,STWD,≤ 0.25
5,TWLL,≤ 0.25
6,FYED,≤ 0.25
7,FVPW,≤ 0.25
8,NCRM,≤ 0.25
9,MECI,12.8
10,MMCV,4.31
11,MECV,18.2
12,MEGD,≤ 0.25
13,MECA,3
14,NECV,≤ 0.25
15,DNCI,≤ 0.25
16,VVVI,≤ 0.25
17,MDLY,≤ 0.25
18,TMFE,≤ 0.25
19,MWWC,≤ 0.25
20,SMVG,8.8
21,SMAS,11.6
22,SMYI,≤ 0.25
23,SMRY,≤ 0.25
24,SMAN,6.01

row,Variant,enrichment ratio
1,SMAG,11.3
2,SMAT,7.92
3,SMAY,25.3
4,SMGY,7.3
5,SMTG,5.2
6,SMGD,1.08
7,SMAI,13.5
8,HEDR,≤ 0.25
9,DAFY,≤ 0.25
10,QNHA,≤ 0.25
11,MIDS,≤ 0.25
12,PWKL,≤ 0.25
13,HVPL,≤ 0.25
14,VFFI,≤ 0.25
15,KESQ,≤ 0.25
16,HGIC,≤ 0.25
17,AKCM,15.6
18,AICM,6.05
19,HKCM,≤ 0.25
20,TKCM,46.1
21,MKCM,≤ 0.25
22,KKCM,≤ 0.25
23,SKKH,≤ 0.25
24,PYDF,≤ 0.25

row,Variant,enrichment ratio
1,MIQV,≤ 0.25
2,GAMG,≤ 0.25
3,ISLA,≤ 0.25
4,FALA,5.9
5,FALS,8.07
6,FALI,15.1
7,VSLI,14
8,NSLI,4.88
9,MMLI,≤ 0.25
10,RSLI,≤ 0.25
11,ISLI,11.2
12,TSLI,11.8
13,VSLA,0.756
14,ISLT,0.863
15,ENRC,≤ 0.25
16,VSCH,2.85
17,TYRA,≤ 0.25
18,DETW,≤ 0.25
19,WTDY,≤ 0.25
20,PCSF,≤ 0.25
21,NFAL,≤ 0.25
22,WRVV,≤ 0.25
23,KSLI,≤ 0.25
24,FCLI,7.58

row,Variant,enrichment ratio
1,FSLI,12.9
2,PMYI,≤ 0.25
3,KKIH,≤ 0.25
4,SQIH,12.4
5,SDIH,2.15
6,HKIH,≤ 0.25
7,TKIH,15.7
8,SCIH,1.7
9,GFSR,≤ 0.25
10,REWS,≤ 0.25
11,WQHV,≤ 0.25
12,ASQY,≤ 0.25
13,LLWC,≤ 0.25
14,LEWC,17.6
15,LEFC,12.9
16,LRWC,≤ 0.25
17,LEFA,1.62
18,LEFP,≤ 0.25
19,WGSE,≤ 0.25
20,FYLD,≤ 0.25
21,PSVE,≤ 0.25
22,TCQI,15.2
23,FCQI,≤ 0.25
24,TCVQ,≤ 0.25

row,Variant,enrichment ratio
1,KCQI,≤ 0.25
2,KCQY,≤ 0.25
3,TCQY,31.4
4,KSWN,≤ 0.25
5,TCII,≤ 0.25
6,TCIS,≤ 0.25
7,TCQQ,11.5
8,TCWN,14.9
9,TCGQ,≤ 0.25
10,SLAF,8.18
11,TQKA,≤ 0.25
12,TAWY,6.15
13,HCAS,≤ 0.25
14,TCDN,≤ 0.25
15,TCQN,23
16,TCQF,6.94
17,TCEN,0.333
18,TCMN,58.3
19,TCVN,2.66
20,TCQP,≤ 0.25
21,TCQK,14.2
22,TYMN,0.285
23,TCQA,16.2
24,SCQA,≤ 0.25

row,Variant,enrichment ratio
1,KCQA,≤ 0.25
2,MRIG,≤ 0.25
3,IPRI,≤ 0.25
4,IFEI,≤ 0.25
5,CNHC,≤ 0.25
6,QRMF,≤ 0.25
7,HTHA,≤ 0.25
8,FCQL,≤ 0.25
9,KCQL,≤ 0.25
10,TCQL,13.2
11,HEQV,25.5
12,HECS,2.84
13,HECV,15.4
14,HEQY,≤ 0.25
15,HESH,≤ 0.25
16,HEQP,≤ 0.25
17,HNSW,≤ 0.25
18,ERQE,≤ 0.25
